Compound activity from PubChem.
Sampled rows, rich in hits. Any-hit rate of the full collection: about 3.5%.
FBW7 act = human FBW7 E3 ligase activation, primary screen. Q969H0. AlphaScreen FBW7–phospho-cyclin E peptide binding, activator screen. normalized activity (activation), % at 26.1 µM. 0.13% of 650,000 active. AID 1259310; in the data active = normalized activity above about 1.9%;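 also: purified mutant Fbw7 with reduced substrate affinity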
Target sequence (Q969H0 whole entry, looked up): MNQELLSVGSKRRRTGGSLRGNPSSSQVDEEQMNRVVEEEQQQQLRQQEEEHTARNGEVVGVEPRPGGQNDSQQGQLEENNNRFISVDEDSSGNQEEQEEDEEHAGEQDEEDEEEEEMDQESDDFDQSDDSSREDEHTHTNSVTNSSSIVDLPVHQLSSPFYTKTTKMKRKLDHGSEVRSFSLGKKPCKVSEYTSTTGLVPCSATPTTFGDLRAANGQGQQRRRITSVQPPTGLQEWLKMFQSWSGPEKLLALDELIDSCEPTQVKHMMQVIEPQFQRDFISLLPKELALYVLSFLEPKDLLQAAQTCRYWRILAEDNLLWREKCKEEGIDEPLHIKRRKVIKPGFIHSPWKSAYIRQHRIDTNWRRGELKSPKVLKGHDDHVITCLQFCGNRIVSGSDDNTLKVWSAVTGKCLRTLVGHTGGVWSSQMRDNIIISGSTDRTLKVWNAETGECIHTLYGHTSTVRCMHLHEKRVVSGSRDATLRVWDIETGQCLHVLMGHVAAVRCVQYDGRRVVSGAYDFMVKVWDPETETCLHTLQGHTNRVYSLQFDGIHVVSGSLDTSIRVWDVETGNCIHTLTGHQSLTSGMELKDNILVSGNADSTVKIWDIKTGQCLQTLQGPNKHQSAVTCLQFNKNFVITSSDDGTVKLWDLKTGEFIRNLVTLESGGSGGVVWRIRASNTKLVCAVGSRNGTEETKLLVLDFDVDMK
MITF inh = inhibitors of human MITF; inhibition, % at 2.6 µM; O75030; 0.91% of 650,000 active; AlphaScreen MITF homodimerization, bead proximity signal; in the data active = inhibition above about 50%;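 also: 0% = vehicle wells with protein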
GPR151 ag = human GPR151 activation; Q8TDV0; PathHunter beta-arrestin GPR151 cells, luminescence; 1% of 650,000 active; activation, % at 11.2 µM; in the data active = activation above about 4.9%;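 also: 0% = median of compound wells and 100% = cells with positive control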
TEAD-YAP inh = TEAD-YAP interaction inhibition. 1.4% of 640,000 active. HEK-TIYL cells, TEAD-Gal4/YAP UAS-luciferase luminescence. inhibition, % at 9.12 µM; in the data active = inhibition above about 32%;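 also: 0% = median of test compound wells and 100% = reference inhibitor wells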
GPR151 confirm = human GPR151 activation, confirmation screen. shares compounds with GPR151 ag. 6,700 tested, under 10 active. activation, % at 11.2 µM. GPR151 PathHunter beta-arrestin cells, luminescence, 90 min; % of EA-reagent control over plate median;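 active = mean percent activation across replicates above the confirmation screen cutoff of 4.91%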
GPR119 counter = activates human GPR119 in a GPR151 counter-screen; shares compounds with GPR151 ag; GPR119 PathHunter beta-arrestin cells, luminescence, 90 min; 0 = compound-well median, 100 = enzyme-acceptor control; activation, % at 11.2 µM; 0.3% of 6,700 active; AID 1508611;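 active = mean percent activation in the counterscreen above 29.09%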;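 also: counterscreen on off-target GPR119 to flag nonselective hits from the GPR151 activator screen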
* = called active by the depositor.

N#C/C(=C\c1ccc2c(c1)OCO2)C(=O)Nc1ccc(Cl)c([N+](=O)[O-])c1 was read as FBW7 act 0, MITF inh 16, GPR151 ag 6.0*, TEAD-YAP inh 4, GPR151 confirm 1 and GPR119 counter -12.
`C/C(=N\NC(=O)c1cc(-c2ccco2)[nH]n1)c1ccc(O)cc1` gave FBW7 act 0, MITF inh 9, GPR151 ag 7.4*, TEAD-YAP inh 6, GPR151 confirm 0 and GPR119 counter 11.
Screening Cc1cccn2c(CN(C)CCC3CCCCO3)c(C(=O)N(C)CCc3ccccc3)nc12 (stereo not given) returned FBW7 act 0, MITF inh 16, GPR151 ag 0 and TEAD-YAP inh 10.
`CC(=O)c1ccc(S(=O)(=O)NCCc2cn3ccc(C)cc3n2)cc1` gave FBW7 act 0, MITF inh 5, GPR151 ag 5.0*, TEAD-YAP inh -4, GPR151 confirm 1 and GPR119 counter 10.
COc1ccc(C(=O)NCC(=O)OCc2ccc([N+](=O)[O-])cc2)cc1 was read as FBW7 act 0, MITF inh 4, GPR151 ag 8.1*, TEAD-YAP inh -3, GPR151 confirm 0 and GPR119 counter -1.
Screening O=C(NCCN1CCOCC1)c1cncc(-c2cccs2)c1 returned FBW7 act 0, MITF inh 42, GPR151 ag 7.3*, TEAD-YAP inh 3, GPR151 confirm 0 and GPR119 counter 2.
Screening C=CCn1c(SCC(=O)Nc2cccc(SC)c2)nnc1-c1ccccc1O returned FBW7 act 0, MITF inh -6, GPR151 ag 5.7*, TEAD-YAP inh 10, GPR151 confirm 1 and GPR119 counter -2.
For CCC(=O)Nc1ccc(-c2nnc(SCC(=O)Nc3ccc(C(C)=O)cc3)n2C)cc1 the results were FBW7 act 0, MITF inh -10, GPR151 ag 1 and TEAD-YAP inh -42.
For CC1CC(C)CN(S(=O)(=O)c2ccc(NC(=S)NC(=O)c3ccco3)cc2)C1 (stereo not given) the results were FBW7 act 0, MITF inh 3, GPR151 ag 1 and TEAD-YAP inh 10.
CC(C)N(CCNc1cc(Nc2ccncn2)ncn1)C(C)C was read as FBW7 act 0, MITF inh 5, GPR151 ag 0 and TEAD-YAP inh -1.
CCOC(=O)C1=C(C)NC2=C(C(=O)CC(C)(C)C2)C1c1cc(C)sc1SC (stereo not given) was read as FBW7 act 0, MITF inh 3, GPR151 ag -1 and TEAD-YAP inh 5.
For Cc1ccc(C2C3C(=O)N(C)C(=O)C3ON2c2ccccc2)cc1 (stereo not given) the results were FBW7 act 0, MITF inh 4, GPR151 ag 9.3*, TEAD-YAP inh -3, GPR151 confirm 0 and GPR119 counter -4.
`COc1ccccc1N1CCN(C2CCCN(Cc3ccccc3O)C2)CC1` (stereo not given) gave FBW7 act 0, MITF inh 13, GPR151 ag 8.0*, TEAD-YAP inh 8, GPR151 confirm 0 and GPR119 counter 2.
`COc1ccccc1CCc1nnc(CCC(=O)NCCc2cn3ccccc3n2)o1` gave FBW7 act 0, MITF inh 9, GPR151 ag 1 and TEAD-YAP inh 4.
O=C(Nc1ccc2[nH]ncc2c1)c1cccnc1OC1CCN(Cc2ccccc2)CC1 was read as FBW7 act 0, MITF inh -2, GPR151 ag 0 and TEAD-YAP inh -1.
Screening COc1ccc(-c2c[n+](CC(=O)OC3CC(C)CCC3C(C)C)c3n2CCCCC3)cc1 (stereo not given) returned FBW7 act 0, MITF inh 18, GPR151 ag 5.3*, TEAD-YAP inh 86*, GPR151 confirm 1 and GPR119 counter -1.
Screening CCOc1ccc(/C=C/C(=O)Nc2cc([N+](=O)[O-])ccc2C)cc1OC returned FBW7 act 0, MITF inh -12, GPR151 ag 6.5*, TEAD-YAP inh 8, GPR151 confirm 1 and GPR119 counter 8.
CCCN(CCC)CCNS(=O)(=O)c1ccc2c(c1)oc(=O)n2C was read as FBW7 act 0, MITF inh 6, GPR151 ag 7.6*, TEAD-YAP inh -5, GPR151 confirm 0 and GPR119 counter 8.
Screening O=C1COc2cc(S(=O)(=O)CCC(=O)N3CCCCCC3)ccc2N1 returned FBW7 act 0, MITF inh 8, GPR151 ag 5.1*, TEAD-YAP inh 4, GPR151 confirm 1 and GPR119 counter -3.
For COCCNc1ccc2ncc(-c3ccc(F)cc3)n2n1 the results were FBW7 act 0, MITF inh -9, GPR151 ag 0 and TEAD-YAP inh 14.
For COc1cc(C(=O)Nc2nnc(-c3ccc4c(c3)CCCC4)o2)cc(OC)c1OC the results were FBW7 act 0, MITF inh 2, GPR151 ag 0 and TEAD-YAP inh -2.
`Cc1ccc(C2Nc3ccccc3NC3=C2C(=O)CC(c2cccs2)C3)s1` (stereo not given) gave FBW7 act 0, MITF inh 14, GPR151 ag 0 and TEAD-YAP inh 2.
`CC(=O)Nc1ccc2oc(-c3ccncc3)nc2c1` gave FBW7 act 0, MITF inh 1, GPR151 ag 5.1*, TEAD-YAP inh -23, GPR151 confirm 0 and GPR119 counter -1.
Screening COc1cc2c(cc1OC)C(COc1ccc(F)cc1)N(C(=O)c1cccc(C)c1)CC2 (stereo not given) returned FBW7 act 0, MITF inh 12, GPR151 ag -1 and TEAD-YAP inh -8.
For CCOc1ccc(/C=C2/N=C(c3ccc(OC)c(Br)c3)OC2=O)cc1 the results were FBW7 act 0, MITF inh -3, GPR151 ag 1 and TEAD-YAP inh -1.
N#C/C(=C\c1ccc(/C=C(\C#N)c2nn(CCO)c(N)c2C#N)cc1)c1nn(CCO)c(N)c1C#N was read as FBW7 act 0, MITF inh 15, GPR151 ag 1 and TEAD-YAP inh -1.
Screening Cc1cccc(-c2nnc(SCC(=O)Nc3cc(Cl)ccc3O)o2)c1 returned FBW7 act 0, MITF inh 17, GPR151 ag -4 and TEAD-YAP inh -39.
Screening O=C(Nc1ccc(F)cc1)c1cnc(N2CCN(c3ccccn3)CC2)c2ccccc12 returned FBW7 act 0, MITF inh 17, GPR151 ag 0 and TEAD-YAP inh 0.
Screening COc1ccc(NC(=O)c2nnn(Cc3ccccc3)c2N)cc1 returned FBW7 act 0, MITF inh 9, GPR151 ag 8.1*, TEAD-YAP inh -23, GPR151 confirm 0 and GPR119 counter 6.
